# Results: the supplement of paper PMC4206461
# Values without a mark were called inactive.
# Key:
# [1] = test system: Pseudomonas aeruginosa PA14 dppA1-A5 penta mutant + pBBR5.DppA1 (PA14_58350); experiment: respiration area under curve with compound as sole nitrogen source, 24 h (OmniLog AUC (arbitrary units)); higher = more respiration / better utilisation as nitrogen source, active = 2000 or more
# Description: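 Biolog Phenotype MicroArray plates PM6-PM8: each di/tripeptide is the sole nitrogen source. Tetrazolium reduction was read in the OmniLog for 24 h at 37°C and summarised as area under the respiration curve (arbitrary units). Values below 2000 count as no respiration. Strain is the SBP penta mutant complemented with DppA1 on a plasmid under its native promoter. Lys/His/Cys peptides are excluded.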
# [2] = test system: Pseudomonas aeruginosa PA14 wild type; experiment: as above
# Description: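 Biolog Phenotype MicroArray plates PM6-PM8: each di/tripeptide is the sole nitrogen source (IF-0 medium with succinate/ferric citrate and dye mix A). Tetrazolium reduction was read in the OmniLog every 15 min for 24 h at 37°C and summarised as area under the respiration curve (arbitrary units). The paper counts values below 2000 as no respiration and above 8000 as solid respiration. Replicate datasets are averaged.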
# [3] = test system: Pseudomonas aeruginosa PA14 dppBCDF deletion mutant; experiment: respiration area under curve with compound as sole nitrogen source, 24 h (OmniLog AUC (arbitrary units)); higher = more respiration / better utilisation as nitrogen source, active = 2000 or more; extreme values may be limits of the assay
# Description: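 Biolog Phenotype MicroArray plates PM6-PM8: each di/tripeptide is the sole nitrogen source. Tetrazolium reduction was read in the OmniLog every 15 min for 24 h at 37°C and summarised as area under the respiration curve (arbitrary units). Values below 2000 count as no respiration. Strain is the dipeptide ABC transporter deletion mutant.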
smiles,measurement,setting,value
CC(C)[C@H](NC(=O)[C@H](C)N)C(=O)O (plate: PM8),respiration area under curve,[1],7610 (active)
CC(C)C[C@H](NC(=O)[C@@H](N)CC(C)C)C(=O)O (plate: PM6),respiration area under curve,[1],1870
CC(C)[C@H](NC(=O)[C@@H](N)CCCN=C(N)N)C(=O)O (plate: PM6),respiration area under curve,[1],7530 (active)
CC[C@H](C)[C@H](N)C(=O)N[C@@H](CCSC)C(=O)O (plate: PM6),respiration area under curve,[1],289
C[C@H](NC(=O)[C@@H](N)CO)C(=O)O (plate: PM7),respiration area under curve,[2],10900 (active)
same,respiration area under curve,[3],2670 (active)
C[C@H](NC(=O)[C@@H]1CCCN1)C(=O)O (plate: PM7),respiration area under curve,[1],6110 (active)
N[C@@H](Cc1ccccc1)C(=O)N[C@@H](Cc1ccc(O)cc1)C(=O)O (plate: PM8),respiration area under curve,[2],2350 (active)
same,respiration area under curve,[3],881
CC(C)CC(N)C(=O)NC(CC(=O)O)C(=O)O (centres undefined) (plate: PM6),respiration area under curve,[2],7510 (active)
same,respiration area under curve,[3],735
C[C@H](O)[C@@H](NC(=O)CN)C(=O)O (plate: PM8),respiration area under curve,[2],0
same,respiration area under curve,[3],0
CC(C)CC(N)C(=O)NC(Cc1c[nH]c2ccccc12)C(=O)O (centres undefined) (plate: PM7),respiration area under curve,[2],8750 (active)
same,respiration area under curve,[3],7610 (active)
CC(C)[C@H](NC(=O)[C@@H](N)CC(=O)O)C(=O)O (plate: PM6),respiration area under curve,[2],4290 (active)
same,respiration area under curve,[3],524
CSCC[C@H](N)C(=O)N1CCC[C@H]1C(=O)O (plate: PM7),respiration area under curve,[2],8120 (active)
same,respiration area under curve,[3],0
O=C(O)[C@@H]1CCCN1C(=O)[C@@H]1CCCN1 (plate: PM7),respiration area under curve,[2],10500 (active)
same,respiration area under curve,[3],0
CC[C@H](C)[C@H](N)C(=O)N[C@@H](C)C(=O)O (plate: PM6),respiration area under curve,[1],2520 (active)
O=C(O)CNC(=O)[C@@H]1CCCN1 (plate: PM7),respiration area under curve,[2],10100 (active)
same,respiration area under curve,[3],217
NCC(=O)N[C@@H](CC(=O)O)C(=O)O (plate: PM8),respiration area under curve,[2],5610 (active)
same,respiration area under curve,[3],6.75
CC(C)[C@H](N)C(=O)N[C@@H](Cc1ccc(O)cc1)C(=O)N[C@H](C(=O)O)C(C)C (plate: PM8),respiration area under curve,[2],8370 (active)
same,respiration area under curve,[3],5710 (active)
CC[C@H](C)[C@H](N)C(=O)N1CCC[C@H]1C(=O)O (plate: PM6),respiration area under curve,[2],7460 (active)
same,respiration area under curve,[3],0
C[C@H](N)C(=O)N1CCC[C@H]1C(=O)O (plate: PM6),respiration area under curve,[2],12000 (active)
same,respiration area under curve,[3],717
N[C@@H](Cc1ccccc1)C(=O)NCC(=O)NCC(=O)O (plate: PM8),respiration area under curve,[1],7350 (active)
CC[C@H](C)[C@H](NC(=O)[C@@H](N)CCCN=C(N)N)C(=O)O (plate: PM6),respiration area under curve,[2],9540 (active)
same,respiration area under curve,[3],8310 (active)
C[C@H](N)C(=O)N[C@@H](Cc1ccc(O)cc1)C(=O)O (plate: PM6),respiration area under curve,[2],6830 (active)
same,respiration area under curve,[3],4510 (active)
CC(C)C[C@H](NC(=O)[C@@H](N)CCCN=C(N)N)C(=O)O (plate: PM6),respiration area under curve,[1],7900 (active)
N[C@@H](Cc1ccccc1)C(=O)N[C@@H](CO)C(=O)O (plate: PM7),respiration area under curve,[1],6540 (active)
CC(C)C(N)C(=O)NC(CO)C(=O)O (centres undefined) (plate: PM8),respiration area under curve,[2],9530 (active)
same,respiration area under curve,[3],844
C[C@H](N)C(=O)N[C@@H](C)C(=O)O (plate: PM6),respiration area under curve,[1],7210 (active)
CC(C)[C@H](NC(=O)[C@@H](N)Cc1ccc(O)cc1)C(=O)O (plate: PM8),respiration area under curve,[2],7430 (active)
same,respiration area under curve,[3],5040 (active)
CC(C)C[C@H](N)C(=O)NCC(=O)NCC(=O)O (plate: PM8),respiration area under curve,[1],8090 (active)
N[C@@H](CC(=O)O)C(=O)N[C@@H](Cc1ccccc1)C(=O)O (plate: PM6),respiration area under curve,[2],3070 (active)
NC(N)=NCCC[C@H](N)C(=O)N[C@@H](Cc1ccccc1)C(=O)O (plate: PM6),respiration area under curve,[2],9420 (active)
N[C@@H](Cc1ccc(O)cc1)C(=O)N[C@@H](Cc1ccccc1)C(=O)O (plate: PM7),respiration area under curve,[2],6680 (active)
CC[C@H](C)[C@H](N)C(=O)NCC(=O)O (plate: PM6),respiration area under curve,[2],4940 (active)
CC(NC(=O)C(N)CC(=O)O)C(=O)O (centres undefined) (plate: PM8),respiration area under curve,[2],8830 (active)
N[C@@H](Cc1ccccc1)C(=O)N[C@@H](CCC(=O)O)C(=O)O (plate: PM8),respiration area under curve,[2],2920 (active)
NC(=O)CC[C@H](N)C(=O)NCC(=O)O (plate: PM6),respiration area under curve,[2],7270 (active)
CC(C)[C@@H](NC(=O)CN)C(=O)O (plate: PM8),respiration area under curve,[2],0
CSCC[C@H](NC(=O)[C@@H](N)CCCN=C(N)N)C(=O)O (plate: PM6),respiration area under curve,[2],10500 (active)
NC(=O)CC[C@H](NC(=O)[C@@H](N)Cc1ccc(O)cc1)C(=O)O (plate: PM7),respiration area under curve,[2],13000 (active)
CSCC[C@H](N)C(=O)N[C@H](C(=O)O)C(C)C (plate: PM7),respiration area under curve,[2],4480 (active)
NCC(=O)N[C@@H](Cc1c[nH]c2ccccc12)C(=O)O (plate: PM6),respiration area under curve,[2],755
C[C@H](N)C(=O)N[C@@H](CCC(=O)O)C(=O)O (plate: PM6),respiration area under curve,[2],7840 (active)
C[C@@H](O)[C@H](N)C(=O)N[C@@H](Cc1ccccc1)C(=O)O (plate: PM8),respiration area under curve,[2],8640 (active)
CC(C)C[C@H](N)C(=O)N[C@@H](CO)C(=O)O (plate: PM7),respiration area under curve,[2],13500 (active)
NC(N)=NCCC[C@H](N)C(=O)N[C@@H](CC(=O)O)C(=O)O (plate: PM6),respiration area under curve,[2],9430 (active)
C[C@@H](O)[C@H](N)C(=O)N[C@@H](CO)C(=O)O (plate: PM8),respiration area under curve,[2],7920 (active)
NC(=O)C[C@H](NC(=O)[C@@H]1CCCN1)C(=O)O (plate: PM8),respiration area under curve,[2],12900 (active)
O=C(O)[C@H](Cc1ccc(O)cc1)NC(=O)[C@@H]1CCCN1 (plate: PM7),respiration area under curve,[2],12200 (active)
CC(C)[C@H](N)C(=O)N[C@@H](Cc1ccccc1)C(=O)O (plate: PM8),respiration area under curve,[1],5560 (active)
same,respiration area under curve,[2],6560 (active)
CC[C@H](C)[C@H](N)C(=O)N[C@@H](CC(C)C)C(=O)O (plate: PM8),respiration area under curve,[2],6290 (active)
NCC(=O)N[C@@H](CC(N)=O)C(=O)O (plate: PM8),respiration area under curve,[2],14700 (active)
NC(=O)CC[C@H](NC(=O)[C@@H](N)CO)C(=O)O (plate: PM8),respiration area under curve,[1],7790 (active)
same,respiration area under curve,[2],9860 (active)
N[C@@H](CO)C(=O)N[C@@H](Cc1ccccc1)C(=O)O (plate: PM7),respiration area under curve,[1],6220 (active)
same,respiration area under curve,[2],7090 (active)
O=C(O)[C@@H]1C[C@@H](O)CN1C(=O)[C@@H]1CCCN1 (plate: PM7),respiration area under curve,[1],0
same,respiration area under curve,[2],0
CC(C)C[C@H](N)C(=O)N1CCC[C@H]1C(=O)O (plate: PM8),respiration area under curve,[1],5120 (active)
same,respiration area under curve,[2],9370 (active)
CC(C)[C@H](N)C(=O)N[C@@H](C)C(=O)O (plate: PM8),respiration area under curve,[2],6590 (active)
N[C@@H](Cc1ccc(O)cc1)C(=O)N[C@@H](Cc1c[nH]c2ccccc12)C(=O)O (plate: PM7),respiration area under curve,[1],2730 (active)
same,respiration area under curve,[2],3280 (active)
NC(=O)C[C@H](N)C(=O)N[C@@H](CCC(=O)O)C(=O)O (plate: PM6),respiration area under curve,[2],5930 (active)
CC(C)[C@H](N)C(=O)NCC(=O)O (plate: PM7),respiration area under curve,[2],9460 (active)
C[C@@H](O)[C@H](N)C(=O)N1CCC[C@H]1C(=O)O (plate: PM7),respiration area under curve,[2],13000 (active)
CC(C)[C@H](N)C(=O)N[C@@H](CCCN=C(N)N)C(=O)O (plate: PM7),respiration area under curve,[2],14300 (active)
CSCC[C@H](N)C(=O)N[C@@H](CC(C)C)C(=O)O (plate: PM7),respiration area under curve,[1],1540
same,respiration area under curve,[2],2580 (active)
C[C@@H](O)[C@H](NC(=O)CN)C(=O)O (plate: PM6),respiration area under curve,[2],5430 (active)
NC(N)=NCCC[C@H](NC(=O)[C@@H]1CCCN1)C(=O)O (plate: PM8),respiration area under curve,[2],12100 (active)
CC(C)C[C@@H](N)C(=O)N[C@@H](Cc1ccc(O)cc1)C(=O)O (plate: PM8),respiration area under curve,[1],21.2
same,respiration area under curve,[2],36.8
